Test results published in PubChem BioAssay AID463190 (Sanford-Burnham Center for Chemical Genomics, 2010).
Screen size: about 330,000 compounds; about 7,300 (2.2%) were called active.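 Rule for the calls: active = inhibition of at least 40%; inactive = the rest.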 For the sample, actives were picked, then their nearest neighbours and some compounds at random.

Assay: growth inhibitors of tim10-1 mutant yeast, primary screen, luminescence, uHTS (AID 463190);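 note: mutant grown at 25 °C; 0% = DMSO wells with yeast and 100% = wells holding no yeast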
Conditions: S. cerevisiae tim10-1 ts strain growth, BacTiter-Glo, 24 h; at 20 µM; stronger effect = higher value

Q: Which inhibition does the source give for `CCOC(=O)c1cc(C#N)c(N2CCCCC2)nc1-c1ccccc1` here?
A: Its inhibition is -4.08% (inactive).

Q: For `Cc1ccc(CS(=O)(=O)c2ncc(Cl)c(C(=O)Nc3nnc(C)s3)n2)cc1`, which inhibition is on record?
A: Its inhibition is 20.6% (inactive).

Q: For `COc1ccccc1C(=O)NCC(=O)OCC(=O)NNC(=O)c1ccc(Br)cc1`, which inhibition is on record?
A: Its inhibition is -10.1% (inactive).

Q: For `CC(Sc1nn(-c2ccc(Cl)cc2)c(=S)s1)C(=O)NCC1CCCO1` (configuration not stated), which inhibition is on record?
A: Its inhibition is 25.6% (inactive).

Q: For `CN(C)CCCCCN(C)Cc1cc2ccccc2o1`, which inhibition is on record?
A: Its inhibition is 18.5% (inactive).

Q: Which inhibition does the source give for `O=C(N/N=C/c1ccc(OCC2COCCO2)cc1)c1ccc(Br)cc1` (configuration not stated) here?
A: The inhibition was -0.668% (inactive).

Q: With `Oc1c(CN2CCN(c3ccc(F)cc3)CC2)cc(Cl)c2cccnc12` as the molecule, how does the inhibition read?
A: The inhibition was 45.3% (active).

Q: Which inhibition does the source give for `COC(=O)[C@H](C(C)C)n1c(C)c(C(C)=O)c(C(C)=O)c1C` here?
A: Its inhibition is 0.67% (inactive).

Q: With `O=C(/C=C/c1c(F)cccc1Cl)Nc1nn[nH]n1` as the molecule, how does the inhibition read?
A: The inhibition was 10.7% (inactive).

Q: With `CCc1ccc(-c2cc(C(=O)NCc3ccco3)c3ccccc3n2)s1` as the molecule, how does the inhibition read?
A: The inhibition was 45.4% (active).

Q: Which inhibition does the source give for `COC(=O)c1cc2c(N)c(C(=O)c3ccc(Cl)cc3)sc2nc1C(OC)OC` here?
A: Its inhibition is 10.6% (inactive).

Q: For `O=c1c(-c2ccc3c(c2)OCCO3)c(C(F)(F)F)oc2cc(O)cc(O)c12`, which inhibition is on record?
A: Its inhibition is 44% (active).

Q: With `CN(C)CCCN(Cc1cc2cc3c(cc2[nH]c1=O)OCCO3)C(=O)NC1CCCCC1` as the molecule, how does the inhibition read?
A: Its inhibition is 7.7% (inactive).

Q: With `O=CN1CCN(C(=O)c2ccc3c(c2)OCO3)CC1` as the molecule, how does the inhibition read?
A: Its inhibition is -19.2% (inactive).

Q: With `Cc1ccc(S(=O)(=O)NCC2CCC(C(=O)N3CCOCC3)CC2)cc1` (configuration not stated) as the molecule, how does the inhibition read?
A: Its inhibition is 9.53% (inactive).

Q: With `CNC(=O)c1csc(Cc2c(Cl)sc3ccc(Cl)cc23)n1` as the molecule, how does the inhibition read?
A: The inhibition was 41.4% (active).

Q: With `Cc1cccc(Nc2nc(-c3ccccc3)cs2)n1` as the molecule, how does the inhibition read?
A: Its inhibition is -40.5% (inactive).

Q: Which inhibition does the source give for `Cc1cc(C)cc(NC(=O)NC2CCCCCCC2)c1` here?
A: Its inhibition is 14.5% (inactive).

Q: With `CC(C)c1ccc(NC2CCCN(C(=O)c3ccncc3)C2)cc1` (configuration not stated) as the molecule, how does the inhibition read?
A: Its inhibition is 8.48% (inactive).

Q: For `Cc1nn(C(=O)c2ccoc2C)c(N)c1-c1ccccc1`, which inhibition is on record?
A: The inhibition was 2.61% (inactive).

Q: Which inhibition does the source give for `CC(C)C(=O)Nc1ccc2c3c(cccc13)CC2` here?
A: The inhibition was -15.9% (inactive).

Q: For `CC(CCN1CCN=C1N(C)C)c1ccccc1` (configuration not stated), which inhibition is on record?
A: Its inhibition is -14.7% (inactive).

Q: For `COc1ccc(-n2nc(C(=O)NCC(=O)N3CCN(c4ccccc4OC)CC3)c3ccccc3c2=O)c(OC)c1`, which inhibition is on record?
A: Its inhibition is 1.49% (inactive).

Q: For `Cc1nonc1C1CCCN1C(=O)c1cc(COc2cccc(C(F)(F)F)c2)on1` (configuration not stated), which inhibition is on record?
A: Its inhibition is 46.1% (active).

Q: With `O=C(Nc1cccc2cccnc12)c1cccc(Cl)c1` as the molecule, how does the inhibition read?
A: Its inhibition is 20.4% (inactive).

Q: Which inhibition does the source give for `Cc1nnnn1/C(=C\c1ccccc1)C(=O)OCC(=O)N1CC2(C)CC1CC(C)(C)C2` (configuration not stated) here?
A: Its inhibition is 56.1% (active).

Q: Which inhibition does the source give for `O=C(O)CSC(NC(=O)c1cccnc1)(C(F)(F)F)C(F)(F)F` here?
A: The inhibition was -2.15% (inactive).

Q: With `COC(=O)c1cccc([N+](=O)[O-])c1CS(=O)(=O)c1ccc(C)cc1` as the molecule, how does the inhibition read?
A: The inhibition was 24.5% (inactive).

Q: With `COc1ccc(CS(=O)/C(Cl)=C(/Cl)C(=O)Nc2ccc(OC)nc2)cc1` (configuration not stated) as the molecule, how does the inhibition read?
A: Its inhibition is 41% (active).

Q: With `COc1cc(N=Cc2c(O)[nH]c3ccccc23)cc(OC)c1OC` as the molecule, how does the inhibition read?
A: The inhibition was 44% (active).

Q: With `CCOC(=O)CC(NC(=O)C1c2ccccc2Oc2ccccc21)c1ccc(C)cc1` (configuration not stated) as the molecule, how does the inhibition read?
A: The inhibition was 5.58% (inactive).

Q: For `Cc1ccc(NS(=O)(=O)c2ccc(C(=O)NCCCN3CCOCC3)cc2)cc1`, which inhibition is on record?
A: Its inhibition is -36% (inactive).

Q: Which inhibition does the source give for `CN(C)c1ccc(C(CNC(=O)c2ccc(F)cc2)c2c[nH]c3ccccc23)cc1` (configuration not stated) here?
A: The inhibition was 37.2% (inactive).

Q: For `CC(C)(C)NC(=O)/C(=C/c1cccnc1)NC(=O)c1ccco1`, which inhibition is on record?
A: The inhibition was -15.4% (inactive).

Q: Which inhibition does the source give for `O=C(c1ccccc1)N1CCC(CC2CC(c3ccc(Cl)cc3)=NO2)(C(=O)NCC2CCCCC2)CC1` (configuration not stated) here?
A: Its inhibition is 41.2% (active).

Q: With `COc1ccc(C(C)=O)cc1COc1ccc(Cl)c(C)c1` as the molecule, how does the inhibition read?
A: Its inhibition is 3.35% (inactive).

Q: For `Cc1ccccc1OCC(=O)Nc1ccc(S(=O)(=O)N2CCOCC2)cc1`, which inhibition is on record?
A: Its inhibition is 37.4% (inactive).

Q: For `C/C(=N\OC(=O)c1ccccc1)c1c(C)nc2cc(C)ccn12`, which inhibition is on record?
A: Its inhibition is 5.99% (inactive).

Q: With `O=C(N/N=C1\CCSC1)c1cc(Cl)ccc1O` as the molecule, how does the inhibition read?
A: Its inhibition is -11.5% (inactive).

Q: Which inhibition does the source give for `Cc1ccc(-c2csc(NC(=O)Cn3[nH]c(=O)c4ccccc4c3=O)n2)cc1` here?
A: The inhibition was 31.6% (inactive).

Q: Which inhibition does the source give for `Cc1ccc(S(=O)(=O)NCC(=O)N2CCOCCOCCOCCOCC2)cc1` here?
A: The inhibition was 3.97% (inactive).

Q: For `CCOc1cc(-c2conc2N)cc(OCC)c1OCC`, which inhibition is on record?
A: The inhibition was 41.9% (active).

Q: With `Cc1nc2ccc(C(=O)N/N=C/c3ccc(O)cc3)cc2[nH]1` as the molecule, how does the inhibition read?
A: Its inhibition is 0.009% (inactive).

Q: With `CCCC(NCC(=O)Nc1ccccc1C(=O)NC1CC1)c1ccccc1` (configuration not stated) as the molecule, how does the inhibition read?
A: The inhibition was 11.8% (inactive).

Q: For `O=C(CCn1nnnc1CN1CCOCC1)N1CCC(c2ccccc2Cl)C1` (configuration not stated), which inhibition is on record?
A: Its inhibition is 15.3% (inactive).

Q: For `COc1ccc(CCNC(=O)c2cnc(Cl)c(Cl)c2)cc1`, which inhibition is on record?
A: The inhibition was 17.4% (inactive).

Q: For `COc1ccccc1-n1ccnc(SCC(=O)NC2CCCCC2)c1=O`, which inhibition is on record?
A: Its inhibition is 43.2% (active).

Q: With `COC(=O)c1c(C(=O)OC)c(-c2cccc(C)c2)n2c1CS(=O)C2` (configuration not stated) as the molecule, how does the inhibition read?
A: Its inhibition is 10.8% (inactive).

Q: For `Cc1ccc(S(=O)(=O)N(C)C)cc1NC(=O)c1ccc(-n2cncn2)c([N+](=O)[O-])c1`, which inhibition is on record?
A: Its inhibition is -0.831% (inactive).

Q: With `CC(C)c1ccc(S(=O)(=O)N2CCN(C(C)C(=O)NC3CCCC3)CC2)cc1` (configuration not stated) as the molecule, how does the inhibition read?
A: The inhibition was 13.4% (inactive).

Q: For `COc1ccc(C)cc1S(=O)(=O)NCCc1ccccc1`, which inhibition is on record?
A: The inhibition was 22.2% (inactive).

Q: Which inhibition does the source give for `COc1ccc(NC(=O)CCCNC(=O)Cn2cnc3sc4c(c3c2=O)CCCC4)cc1OC` here?
A: Its inhibition is -24.1% (inactive).

Q: For `CCOc1ccc(C(C)=O)cc1CSc1nnc(-c2ccncc2)n1CCOC`, which inhibition is on record?
A: The inhibition was 22.6% (inactive).

Q: For `CC(C)(C)OC(=O)C[C@@H]1C/C=C\C[C@@H](CC(=O)N[C@H](CO)Cc2ccccc2)C(=O)NCCOC1=O`, which inhibition is on record?
A: Its inhibition is -5.51% (inactive).

Q: Which inhibition does the source give for `CC12CN(NC(=O)c3ccc(Cl)cc3)C3(C#N)CC1CCC23C` (configuration not stated) here?
A: Its inhibition is 36.5% (inactive).

Q: Which inhibition does the source give for `O=C(NNc1c2ccccc2nc2ccccc12)c1cc2ccccc2cc1O` here?
A: The inhibition was 48.9% (active).

Q: Which inhibition does the source give for `COc1ccc(CNC(=O)C[C@H]2C[C@H](C(=O)N3CCOCC3)[C@@]3(CCC4CCCC4)c4[nH]c5ccc(Cl)cc5c4CCN3C2=O)cc1OC` here?
A: The inhibition was 17% (inactive).

Q: For `CCOc1cc2c(Cl)ncnc2c(OCC)c1OCC`, which inhibition is on record?
A: Its inhibition is 19.3% (inactive).

Q: Which inhibition does the source give for `Cc1ccc(OCC(=O)Nn2cnc3ccccc32)cc1` here?
A: The inhibition was 1.81% (inactive).

Q: For `CN(Cc1c(F)cccc1Cl)S(=O)(=O)c1cccs1`, which inhibition is on record?
A: Its inhibition is -0.379% (inactive).

Q: For `CC1=C(C(N)=O)C(c2ccc(Br)cc2)n2ncnc2N1` (configuration not stated), which inhibition is on record?
A: The inhibition was 10.7% (inactive).

Q: For `CC1CCc2c(sc3nc4n(c(=O)c23)CCS4)C1` (configuration not stated), which inhibition is on record?
A: The inhibition was 40.6% (active).
